Rows were chosen to be rich in hits. Some 19% of all compounds tested hit in one or more screens of this group.
ASM inhibitor – blocks human secretory acid sphingomyelinase; placental ASM, HMU-PC fluorogenic substrate, 60 min; AID 504937; 0.006% of 340,000 active; P17405; Potency, µM (series often up to 57.5 µM), for inactives: at the top dose activity change, negative = inhibition, most hits filed as inhibitors; note: potency is the fitted concentration of half-maximal effect
Target sequence (P17405 47-631 limits assumed): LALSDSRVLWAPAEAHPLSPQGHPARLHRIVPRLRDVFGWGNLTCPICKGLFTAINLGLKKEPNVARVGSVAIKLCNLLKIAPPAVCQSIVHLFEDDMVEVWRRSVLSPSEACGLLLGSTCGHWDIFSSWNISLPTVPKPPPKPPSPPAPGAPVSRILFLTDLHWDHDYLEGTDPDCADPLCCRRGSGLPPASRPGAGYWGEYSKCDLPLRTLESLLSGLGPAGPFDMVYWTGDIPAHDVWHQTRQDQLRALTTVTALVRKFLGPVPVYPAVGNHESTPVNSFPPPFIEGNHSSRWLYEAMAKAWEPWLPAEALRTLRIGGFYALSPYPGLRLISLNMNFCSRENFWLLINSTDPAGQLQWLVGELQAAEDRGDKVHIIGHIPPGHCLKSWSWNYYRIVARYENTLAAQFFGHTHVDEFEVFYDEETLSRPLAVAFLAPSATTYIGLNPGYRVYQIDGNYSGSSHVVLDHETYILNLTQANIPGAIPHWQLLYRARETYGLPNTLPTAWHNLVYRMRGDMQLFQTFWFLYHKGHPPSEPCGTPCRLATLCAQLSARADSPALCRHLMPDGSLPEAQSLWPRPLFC
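Human placenta-derived ASM enzyme was preincubated with compound for 10 minutes at room temperature, then given fluorogenic substrate HMU-PC0 (9 uM final) for 60 minutes at 37 °C; a pH 10 stop preceded fluorescence reading at Ex 386/Em 447 nm.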
IL1B secr inh – blocks inflammasome-driven IL-1 beta release | THP-1 LPS/ATP IL-1B secretion, AlphaLISA, 16 h; stronger effect = lower value | activity change, % at 57.5 µM | 4.7% of 360,000 active | AID 743279; in the data active = activity change below about -50%; inconclusive = mostly about -30% to -49%; note: % is set by controls: 0 for no effect and ±100 for the full control effect
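THP-1 cells pretreated 1 hr with compounds (up to 57.5 uM final), then stimulated with LPS (250 ng/mL final) plus ATP (1.25 mM final); secreted IL-1B measured by AlphaLISA after 16 hr, decreased signal indicating inhibition.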
DT40 TDP1 CPT – growth inhibition of DT40 Tdp1-/-;hTDP1 cells with camptothecin (screen for TDP1 inhibitors); chicken DT40 Tdp1-/-;hTDP1 cells + 20 nM CPT, ATP luminescence, 48 h; Potency, µM (highest dose often 46.2 µM), without a hit: at the top dose activity change, negative = growth inhibition, hits mostly inhibitors; 12% of 420,000 active; AID 686979; note: potency is the fitted concentration of half-maximal effect; % is set by controls: 0 for no effect and ±100 for the full control effect; nearly all actives have a fitted effect of over 55% in size
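Chicken DT40 Tdp1-/- cells stably complemented with human TDP1 were seeded at 400 cells/well in medium containing 20 nM camptothecin, exposed to pin-transferred compounds, and grown at 37 °C for at least 48 hr. Viability was read as ATP luminescence.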
HepG2 tox – counter-screen for TGF-b inhibitors: cytotoxicity in HepG2 cells; HepG2 CAGA-GFP viability, ATP luminescence, 18 h; Potency, µM (series often up to 46.1 µM), inactives show top-dose activity change, negative = cytotoxicity, hits mostly cytotoxic; 0.76% of 410,000 active; AID 588856; note: potency is the fitted concentration of half-maximal effect
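CellTiter-Glo luminescence gave cytotoxicity after 18 hours at 37 degrees C. The cells were HepG2 CAGA-GFP in 1% FBS DMEM, stimulated with 500 pg/mL TGF-beta after compound addition. %Activity was normalised to no-cell wells (complete cell-killing) and DMSO (no toxicity), and curves were fitted and classified.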
TGFb inhibitor – blocks TGF-b signaling; HepG2 CAGA-GFP TGF-b/SMAD3 reporter, GFP fluorescence, 18 h; TGF-beta stimulated, 500 pg/mL final; Potency, µM (series often up to 46.1 µM), for the others: at the top dose activity, negative = inhibition, usual class: inhibitors; 1.2% of 410,000 active; note: potency is the fitted concentration of half-maximal effect; % is set by controls: 0 for no effect and ±100 for the full control effect; nearly all actives have a fitted effect of over 65% in size
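TGF-beta reporter screen: HEPG2 CAGA-GFP, 1% FBS, 500 pg/mL TGF-beta final, 18 h; per-cell GFP summed per well; curves fitted and categorized by class.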
DT40 TDP1 no CPT – qHTS for Inhibitors of human tyrosyl-DNA phosphodiesterase 1 (TDP1): qHTS in cells in absence of CPT | 15% of 420,000 active | DT40 Tdp1-/- hTDP1 cells, no CPT, ATP luminescence, 48 h | Potency, µM (doses to about 46.2 µM), without a hit: at the highest dose activity change, negative = growth inhibition, hits mostly inhibitors; note: potency is the fitted concentration of half-maximal effect; % is set by controls: 0 for no effect and ±100 for the full control effect; nearly all actives have a fitted effect of over 55% in size
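A cellular qHTS used chicken DT40 cells lacking endogenous Tdp1 but carrying stably transfected human TDP1. Compounds were applied without camptothecin, and cell growth kinetics were judged by ATP-dependent luminescence after ≥48 hr.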
* hit, by the source's call. Unless noted, calls come from the whole dose curve; as a rule, active = well fitted curve in the direction sought with a large enough effect; inconclusive = small, poorly fitted or top-dose-only effect, or another doubt; inactive = no such curve, though single readings can be large; an effect the other way counts as inactive or inconclusive.

COc1ccccc1C(=O)N1CCN(CCNC(=O)C(=O)Nc2ccc(Br)c(C)c2)CC1 was read as ASM inhibitor -2%, IL1B secr inh -4, DT40 TDP1 CPT inconclusive, HepG2 tox -37%, TGFb inhibitor inconclusive and DT40 TDP1 no CPT 10µM*.
Cc1cccc(N2CCN(S(=O)(=O)c3c(C)[nH]c(C)c3C(=O)N3CCCCC3)CC2)c1C was read as ASM inhibitor 12%, IL1B secr inh -51*, DT40 TDP1 CPT 21µM*, HepG2 tox -17%, TGFb inhibitor 1% and DT40 TDP1 no CPT inconclusive.
COCCN(C(=O)c1ccccc1F)c1nc(-c2ccc(OC)cc2)cs1 was read as ASM inhibitor -1%, IL1B secr inh inconclusive, DT40 TDP1 CPT -3%, HepG2 tox 0%, TGFb inhibitor 7% and DT40 TDP1 no CPT inconclusive.
Screening COc1ccccc1CNc1cc(C)ccn1 returned ASM inhibitor 2%, IL1B secr inh -24, DT40 TDP1 CPT inconclusive, HepG2 tox 0%, TGFb inhibitor -17% and DT40 TDP1 no CPT -27%.
`CC(C)(CO)CNC(=O)c1ccc2nc(Cc3cccc(Cl)c3)oc2c1` gave ASM inhibitor -2%, IL1B secr inh 1, DT40 TDP1 CPT inconclusive, HepG2 tox 5%, TGFb inhibitor -3% and DT40 TDP1 no CPT -24%.
`Cc1cccc(NC(=O)c2cccc3c2-c2ccccc2C3=O)n1` gave ASM inhibitor -3%, IL1B secr inh 5, DT40 TDP1 CPT inconclusive, HepG2 tox -3%, TGFb inhibitor 17% and DT40 TDP1 no CPT 16µM*.
COCCNC(=O)C1(C)CCCN(C(=O)c2ccccc2C(F)(F)F)C1 (stereo unspecified) was read as IL1B secr inh 26, DT40 TDP1 CPT -19%, HepG2 tox 2%, TGFb inhibitor 29% and DT40 TDP1 no CPT 1%.
`O=C(CSc1nc2ccsc2c(=O)n1Cc1ccc(F)cc1)NCc1ccc(Cl)cc1` gave DT40 TDP1 CPT inconclusive, HepG2 tox -1%, TGFb inhibitor 1% and DT40 TDP1 no CPT -23%.
For Cc1cccc(C(=O)NC(=S)NNC(=O)c2cccs2)c1 the results were ASM inhibitor 1%, IL1B secr inh 0, DT40 TDP1 CPT -76%, HepG2 tox -5%, TGFb inhibitor -10% and DT40 TDP1 no CPT inconclusive.
`O=C(NNC(=S)NC(=O)c1cccc([N+](=O)[O-])c1)c1ccc(Br)cc1` gave ASM inhibitor -4%, IL1B secr inh 73, DT40 TDP1 CPT 16µM*, HepG2 tox -11%, TGFb inhibitor -16% and DT40 TDP1 no CPT 21µM*.
Screening Cc1cc(C)nc(SCc2ccc(Br)cc2)n1 returned ASM inhibitor 0%, IL1B secr inh -20, DT40 TDP1 CPT -21%, HepG2 tox -10%, TGFb inhibitor 11% and DT40 TDP1 no CPT -21%.
`O=C(/C=C/c1cccc(Cl)c1)c1nc2ccccc2[nH]1` gave ASM inhibitor -4%, IL1B secr inh -17, DT40 TDP1 CPT 12µM*, HepG2 tox -72%, TGFb inhibitor inconclusive and DT40 TDP1 no CPT 9.2µM*.
For Cc1ccc(OCc2cc(C(=O)N3CCN(C4CCCC4)CC3)no2)cc1C the results were ASM inhibitor 0%, IL1B secr inh inactive, DT40 TDP1 CPT -25%, HepG2 tox -16%, TGFb inhibitor -14% and DT40 TDP1 no CPT -24%.
COc1ccc(CN2CCN(Cc3c[nH]c4ccccc34)CC2CCO)cc1C (stereo unspecified) was read as ASM inhibitor -3%, IL1B secr inh inconclusive, DT40 TDP1 CPT 6.5µM*, HepG2 tox -63%, TGFb inhibitor -24% and DT40 TDP1 no CPT 9.2µM*.
Screening Cc1ccc(-c2cc(C(=O)N/N=C/c3ccco3)n[nH]2)s1 returned ASM inhibitor -1%, IL1B secr inh -7, DT40 TDP1 CPT -26%, HepG2 tox -19%, TGFb inhibitor 6% and DT40 TDP1 no CPT inconclusive.
Screening CN1c2ccccc2C(C)(C)C12C=Nc1c(ccc3ccccc13)O2 (stereo unspecified) returned ASM inhibitor -3%, IL1B secr inh -58*, DT40 TDP1 CPT 1%, HepG2 tox -28%, TGFb inhibitor inconclusive and DT40 TDP1 no CPT -6%.
CC(C)Cn1c2c(c(O)c(C(=O)Nn3c(Cc4ccccc4)nc4ccccc4c3=O)c1=O)CCCC2 was read as ASM inhibitor -6%, IL1B secr inh 23, DT40 TDP1 CPT 5.2µM*, HepG2 tox -9%, TGFb inhibitor 9% and DT40 TDP1 no CPT 3.7µM*.
For CC(C)C(C(=O)NCC1CCCO1)N(C(=O)CNS(=O)(=O)c1ccccc1)c1ccc(F)cc1 (stereo unspecified) the results were ASM inhibitor -1%, IL1B secr inh 3, DT40 TDP1 CPT 0%, HepG2 tox -9%, TGFb inhibitor 23% and DT40 TDP1 no CPT -9%.
For Cc1ccc(NS(=O)(=O)c2cccc(C(=O)NCCc3c[nH]c4ccccc34)c2)c(C)c1 the results were ASM inhibitor -15%, IL1B secr inh -78*, DT40 TDP1 CPT inconclusive, HepG2 tox -19%, TGFb inhibitor inconclusive and DT40 TDP1 no CPT inconclusive.

Screening data: PubChem, National Center for Advancing Translational Sciences (NCATS)
